This is part of a sample that, as a whole, favours compounds with a hit. Of some 79,000 tested, about 15% had one in any assay. Unmarked numbers belong to inactive results. Activity calls are given as the source filed them. No stated cut-off is given here; in the data, active means growth inhibition above about 70%; inactive means the rest.
Experiments:
[1] = NCI Yeast Anticancer Drug Screen. Data for the rad50 strain (AID 155);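 further: 0% = growth of vehicle-only cultures of the same strain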; details: S. cerevisiae rad50 strain growth inhibition, hits give high values
How it was run: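 Inhibition values express reduced yeast growth in compound-treated cultures relative to vehicle-treated controls.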

[2] = NCI Yeast Anticancer Drug Screen. Data for the mec2-1 strain (AID 157); details: S. cerevisiae mec2-1 strain, hits give high values
How it was run: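 Vehicle-treated cultures served as reference for growth inhibition of compound-exposed mec2-1 yeast.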

[3] = NCI Yeast Anticancer Drug Screen. Data for the sgs1 mgt1 strain (AID 161);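 further: 0% = growth of cultures given vehicle only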; details: S. cerevisiae sgs1 mgt1 strain, hits give high values
How it was run: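 Genetically altered yeast, compound exposure, growth inhibition relative to vehicle.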

[4] = NCI Yeast Anticancer Drug Screen. Data for the cln2 rad14 strain (AID 165);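 further: 0% = growth equal to vehicle treated cultures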; details: S. cerevisiae cln2 rad14 strain, hits give high values
How it was run: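 Each compound was tested on cln2 rad14 yeast. Inhibition of growth was calculated against vehicle-exposed controls.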

[5] = NCI Yeast Anticancer Drug Screen. Data for the bub3 strain (AID 167); details: S. cerevisiae bub3 mutant strain, hits give high values
How it was run: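 Steps: expose the mutant yeast strain to compound; grow alongside vehicle-treated cultures; measure growth; express inhibition against the vehicle cultures.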

[6] = NCI Yeast Anticancer Drug Screen. Data for the mlh1 rad18 strain (AID 175); details: S. cerevisiae mlh1 rad18 strain growth inhibition, hits give high values
How it was run: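 Vehicle-treated cultures served as the reference for growth inhibition in a yeast strain carrying DNA damage repair alterations exposed to each compound.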

[7] = at 5.0 µM (retest, dose inferred, filed as 0.5)
[8] = at 50.0 µM (retest, dose inferred, filed as 5.0)

| SMILES | growth inhibition [1, 7] | growth inhibition [1, 8] | growth inhibition ([1]; at 50.0 µM) | growth inhibition [2, 7] | growth inhibition [2, 8] | growth inhibition ([2]; at 50.0 µM) | growth inhibition [3, 7] | growth inhibition [3, 8] | growth inhibition ([3]; at 50.0 µM) | growth inhibition [4, 7] | growth inhibition [4, 8] | growth inhibition ([4]; at 50.0 µM) | growth inhibition [5, 7] | growth inhibition [5, 8] | growth inhibition ([5]; at 50.0 µM) | growth inhibition [6, 7] | growth inhibition [6, 8] | growth inhibition ([6]; at 50.0 µM) |
| --- | --- | --- | --- | --- | --- | --- | --- | --- | --- | --- | --- | --- | --- | --- | --- | --- | --- | --- |
| c1ccc(CN2CCc3[nH]c4ccccc4c3C2)cc1 | -1% | -3% | -1.9% | -1% | -2% | 17.1% | -4% | -1% | 7.8% | -1% | -7% | 33.5% | 1% | 6% | -2.45% | -3% | -1% | 18% |
| Cc1ccc2c(c1)[n+]([O-])c(N)c(C#N)[n+]2[O-] | 0% | 97% (active) | 68.5% | -22% | 98% (active) | 25.8% | -16% | 97% (active) | 36.3% | -26% | 98% (active) | 15.8% | -31% | 97% (active) | 29.4% | -48% | 96% (active) | 62.4% |
| COc1ccc(C2CC(CO)ON2c2ccccc2)cc1 (configuration not stated) | -17% | 7% | 98% (active) | -14% | -9% | 98.5% (active) | -1% | -15% | 98.4% (active) | -23% | -18% | 97.9% (active) | -21% | -33% | 98.5% (active) | -6% | 1% | 98.8% (active) |
| Nc1ccc(C2CCC[C@H]2c2ccc(N)cc2)cc1 (some centres not stated) | 0% | 93% (active) | 48.8% | 15% | 87% (active) | 46.8% | 14% | 90% (active) | 53.2% | 1% | 66% | 39.6% | -3% | 81% (active) | 58.6% | 21% | 95% (active) | 49.1% |
| Cc1ccc(N2C(=O)C(C)SC23C(=O)Nc2ccc(Cl)cc23)cc1 (configuration not stated) | -8% | 99% (active) | 98.5% (active) | 9% | 99% (active) | 98.8% (active) | -3% | 98% (active) | 37.4% | 0% | 98% (active) | 97.8% (active) | -8% | 98% (active) | 98.8% (active) | 1% | 99% (active) | 89% (active) |
| Oc1ccc(CNCc2ccccc2)c2cccnc12 | 20% | 98% (active) | 98.4% (active) | 4% | 97% (active) | 97% (active) | 0% | 98% (active) | 96.2% (active) | -26% | 96% (active) | 94.6% (active) | -5% | 99% (active) | 98.1% (active) | 4% | 99% (active) | 98.2% (active) |
| O=C(C=P(c1ccccc1)(c1ccccc1)c1ccccc1)CC(=S)CC(=O)C=P(c1ccccc1)(c1ccccc1)c1ccccc1 | 31% | 71% (active) | 97.3% (active) | 18% | 69% | 97.8% (active) | 24% | 85% (active) | 97.8% (active) | -3% | 61% | 96.2% (active) | 9% | 88% (active) | 95.9% (active) | 8% | 77% (active) | 95.2% (active) |
| ClCc1nnc2n1-c1ccc(Cl)cc1SC2 | 3% | 68% | 12.4% | 0% | 64% | 25.9% | -21% | 66% | 35.3% | 13% | 88% (active) | 6.15% | 3% | 92% (active) | 20.9% | -20% | 87% (active) | 24.1% |
| Nc1nc2nn(-c3ccc(C(=O)O)cc3)nc2c(=O)[nH]1 | 2% | 9% | 16.6% | 3% | 1% | 30.8% | -4% | 3% | 9.3% | 4% | 1% | -7.05% | -2% | -3% | 39.8% | 3% | 9% | 67.9% |
| CC1=C(C(=O)Nc2ccccc2)C(c2cccc([N+](=O)[O-])c2)C(C(=O)Nc2ccccc2)=C(C)N1 | 4% | 30% | -7.95% | 1% | 63% | 26.1% | 4% | 30% | 19.1% | -2% | 24% | 4.75% | 6% | 75% (active) | 35.4% | -7% | 24% | 18.9% |
| Cc1c2ccccc2c(CSC(=N)N)c2ccccc12 | 47% | 99% (active) | 99.5% (active) | 22% | 99% (active) | 99.7% (active) | 9% | 98% (active) | 99.5% (active) | 26% | 99% (active) | 99.5% (active) | 7% | 99% (active) | 99.4% (active) | 30% | 99% (active) | 99.7% (active) |
| Nc1ccc2c(c1)[nH]c(=O)c1cccc(Cl)c12 | -32% | 89% (active) | 96.1% (active) | -34% | 88% (active) | 55.3% | -39% | 80% (active) | 61.2% | -31% | 94% (active) | 63.9% | -52% | 90% (active) | 32.5% | -40% | 95% (active) | 93.1% (active) |
| CN(C)CCNc1ccc(O)c2sc3ccccc3c(=O)c12 | 0% | 82% (active) | 81.8% (active) | -6% | 56% | 42.8% | -7% | 70% (active) | 48.1% | -7% | 19% | 30.6% | -9% | 3% | 33.4% | -5% | 81% (active) | 51% |
| O=C1OC2(Cc3ccccc31)c1ccccc1-c1ccccc12 | -5% | -1% | 20.8% | -4% | -11% | 25.9% | -6% | 38% | 41% | -5% | -15% | 17.6% | -10% | -7% | 9.45% | -19% | -9% | 27.8% |
| N#CSCCSC#N | 5% | 95% (active) | 76% (active) | -1% | 93% (active) | 82.5% (active) | 4% | 91% (active) | 87.2% (active) | 6% | 86% (active) | 40.3% | 9% | 96% (active) | 81.8% (active) | 3% | 95% (active) | 83.7% (active) |
| CC(=O)C1C(S)CC2C3CC=C4CC(O)CCC4(C)C3CCC21C (configuration not stated) | 1% | 98% (active) | 98.8% (active) | 7% | 98% (active) | 98.5% (active) | -8% | 98% (active) | 98.7% (active) | -7% | 98% (active) | 98% (active) | 8% | 98% (active) | 50.9% | 0% | 98% (active) | 98.8% (active) |
| NNCc1cc(Cl)c2cccnc2c1O | 18% | 96% (active) | 98.8% (active) | 6% | 99% (active) | 98.8% (active) | 7% | 98% (active) | 98.5% (active) | -8% | 98% (active) | 97.5% (active) | -1% | 98% (active) | 99% (active) | 9% | 98% (active) | 98.7% (active) |
| CN(C)c1ccc(C(c2cc3c(cc2O)OCO3)N2CCCCC2)cc1 (configuration not stated) | 3% | 86% (active) | 99.3% (active) | -4% | 98% (active) | 99.5% (active) | 8% | 88% (active) | 99.5% (active) | -1% | 70% (active) | 98.3% (active) | -5% | 97% (active) | 99.3% (active) | -8% | 97% (active) | 99.3% (active) |
| Cc1cc(NS(=O)(=O)c2ccc(Nc3c4ccccc4nc4c(C(=O)NC(CO)(CO)CO)cccc34)cc2)no1 | -1% | 17% | 75.2% (active) | -5% | -10% | 23.9% | -1% | -3% | -1.6% | -21% | 17% | 71.5% (active) | 0% | -6% | 6.25% | -2% | 19% | 74% (active) |
